Test systems include NCI-H23 lung; NCI-H226 lung; NCI-H322M lung; HOP-62 NSCLC; NCI-H460 lung; HOP-92 NSCLC; NCI-H522 lung; A549/ATCC NSCLC; 786-0 renal.
Test in all cases: NCI-60 one-dose screen, 48 h (100 = growth as untreated, 0 = no growth, -100 = all killed)
Conditions in all cases: 10 µM unless noted

About 83,000 compounds went through this panel and 20% of them were active in at least one assay; those are over-represented in the sample as a whole.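 Step 1: grow cells in 96-well plates. Step 2: add test compound at a single concentration. Step 3: incubate 48 h. Step 4: record percent growth.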 Unmarked numbers belong to inactive results. The source made the active and inactive calls. Rule for the calls: active = growth percent below 10; inactive = the rest.

Regarding `NC(=Nc1nc(-c2ccccn2)cc2ccccc12)c1ccccn1`, the growth with NCI-H23 lung was -90.1% (active); in the assay on NCI-H226 lung, 21.4%; in the assay with NCI-H322M lung, 21.6%; in the assay with HOP-62 NSCLC, 8.21% (active); with NCI-H460 lung, 1.13% (active); in the assay with HOP-92 NSCLC, -2.84% (active). Moreover, the growth in the assay with NCI-H522 lung is 36.3%; with A549/ATCC NSCLC, -54.2% (active); in the assay on 786-0 renal it was 3.78% (active).
For `CCC[CH2][Sn]1([CH2]CCC)[O]C2C(CO)OC(n3ccc(N)nc3=O)C2[O]1` (stereo not given), the growth with NCI-H23 lung is -42.1% (active); in the assay with NCI-H226 lung, -93.9% (active); in the assay with NCI-H322M lung it was 33.3%; in the assay with HOP-62 NSCLC it was 22.7%; with NCI-H460 lung, 12.1%; in the assay on HOP-92 NSCLC, -56.3% (active). The growth in the assay on NCI-H522 lung is -78.9% (active); in the assay on A549/ATCC NSCLC it was 68.1%; in the assay with 786-0 renal, -89.9% (active).
For `O=C1/C(=C/c2ccccn2)CCc2ccccc21`, the growth in the assay with NCI-H23 lung is 105%; in the assay with NCI-H226 lung it was 98.2%; in the assay on NCI-H322M lung, 113%; in the assay on HOP-62 NSCLC, 113%; with NCI-H460 lung, 102%; in the assay on HOP-92 NSCLC it was 91.5%. Besides, the growth in the assay with NCI-H522 lung was 89.9%; in the assay on A549/ATCC NSCLC, 99.3%; with 786-0 renal, 101%.
With `O=C(c1ccccc1)C(Br)[N+](=O)[O-]` (stereo not given), the growth in the assay on NCI-H23 lung was 99.8%; in the assay on NCI-H226 lung, 101%; in the assay on NCI-H322M lung it was 101%; with HOP-62 NSCLC it was 73.6%; in the assay on NCI-H460 lung it was 101%; in the assay with HOP-92 NSCLC it was 103%. Besides, the growth in the assay on NCI-H522 lung is 64.4%; in the assay on A549/ATCC NSCLC, 69.6%; with 786-0 renal, 106%.
As to `CCN(CC)CCNc1ccc([N+](=O)[O-])c2sc3ccccc3c(=O)c12`, the growth in the assay with NCI-H23 lung is 34.6%; in the assay with NCI-H226 lung, 18.4%; in the assay with NCI-H322M lung, 14.2%; in the assay on HOP-62 NSCLC, 16.9%; with NCI-H460 lung, 3.12% (active); in the assay with HOP-92 NSCLC, 16.9%. The growth in the assay with NCI-H522 lung was 12.7%; with A549/ATCC NSCLC it was 7.92% (active); in the assay on 786-0 renal, 37.2%.
With `C1=C(c2ccccc2)c2ccccc2C1`, the growth was 98.5% in the assay on NCI-H23 lung; 96.3% with NCI-H226 lung; 78.4% with NCI-H322M lung; 94% in the assay with HOP-62 NSCLC; 99.5% in the assay on NCI-H460 lung; 74.8% with HOP-92 NSCLC. In addition, the results for the growth in the assay on NCI-H522 lung, with A549/ATCC NSCLC and in the assay on 786-0 renal were 96%, 106% and 86.4%, respectively.
For `NC(CS/C(Cl)=C/Cl)C(=O)O` (stereo not given), the growth in the assay with NCI-H23 lung was 97.6%; in the assay on NCI-H226 lung it was 86.9%; in the assay on NCI-H322M lung, 73.5%; with HOP-62 NSCLC, -3.21% (active); in the assay on NCI-H460 lung, -45.9% (active); with HOP-92 NSCLC it was 83.3%. In addition, the results for the growth with NCI-H522 lung, with A549/ATCC NSCLC and with 786-0 renal were 93.4%, -52.9% (active) and 105%, respectively.
As to `N#CC1c2ccccc2C=CN1C(=O)CCCl` (stereo not given), the growth in the assay with NCI-H23 lung was 94.2%; in the assay with NCI-H226 lung it was 94.1%; with NCI-H322M lung, 93.8%; in the assay with HOP-62 NSCLC, 99.8%; in the assay on NCI-H460 lung it was 106%; in the assay with HOP-92 NSCLC, 60.7%. In addition, the growth was -71.6% (active) with NCI-H522 lung, 96.2% in the assay with A549/ATCC NSCLC and 82% in the assay on 786-0 renal.
In the case of `CCOc1ccc(Nc2nc3c(s2)C(=O)c2ccccc2C3=O)cc1`, the growth is 41.9% in the assay on NCI-H23 lung; 87% in the assay on NCI-H226 lung; 105% in the assay on NCI-H322M lung; 113% with HOP-62 NSCLC; 94.4% in the assay with NCI-H460 lung; 85.1% with HOP-92 NSCLC. In addition, the growth with NCI-H522 lung was 51.5%; with A549/ATCC NSCLC, 94%; in the assay on 786-0 renal it was 108%.
With `CCN1/C(=C/C(C)=C/c2sc3ccc4ccccc4c3[n+]2CC)Sc2ccc3ccccc3c21`, the growth is -65.5% (active) in the assay with NCI-H23 lung; -82.4% (active) with NCI-H226 lung; -97.8% (active) in the assay on NCI-H322M lung; -65.2% (active) in the assay with HOP-62 NSCLC; -90.5% (active) in the assay on NCI-H460 lung; -89.1% (active) in the assay on HOP-92 NSCLC. Further, the growth in the assay on NCI-H522 lung was -77.3% (active); in the assay on A549/ATCC NSCLC, -76.8% (active); in the assay on 786-0 renal, -88.5% (active).
Turning to `Cn1c(-c2ccccc2)c(/C=C/C2=[N+](C)c3ccccc3C2(C)C)c2ccccc21`, the growth in the assay with NCI-H23 lung was 7.45% (active); in the assay on NCI-H226 lung, 13.5%; with NCI-H322M lung, 50.3%; in the assay on HOP-62 NSCLC, 10.2%; in the assay with NCI-H460 lung, 2.46% (active); with HOP-92 NSCLC, -17.1% (active). In addition, the growth was -28.6% (active) with NCI-H522 lung, 6.27% (active) with A549/ATCC NSCLC and 24.2% in the assay on 786-0 renal.
Consider `O=C(c1ccc(O)c(Br)c1)c1ccc(O)c(Br)c1`, for which the growth was 103% in the assay on NCI-H23 lung; 109% in the assay with NCI-H226 lung; 113% with NCI-H322M lung; 102% in the assay on HOP-62 NSCLC; 111% with NCI-H460 lung; 101% in the assay with HOP-92 NSCLC. Further, the growth was 115% in the assay on NCI-H522 lung, 109% with A549/ATCC NSCLC and 107% with 786-0 renal.
As to `O=[N+]([O-])c1ccc(C2N(Cc3ccc(Cl)cc3)CCN2Cc2ccc(Cl)cc2)cc1`, the growth in the assay on NCI-H23 lung is 97.5%; in the assay with NCI-H226 lung, 95.1%; in the assay with NCI-H322M lung, 75.5%; in the assay on HOP-62 NSCLC it was 94.5%; in the assay with NCI-H460 lung, 101%; with HOP-92 NSCLC, -1.91% (active). Also, the growth with NCI-H522 lung was 75.8%; in the assay with A549/ATCC NSCLC, 96%; in the assay with 786-0 renal, 81.7%.
Regarding `O=C(O)c1cc2c(s1)C(=O)c1sccc1C2=O`, the growth with NCI-H23 lung is -41.9% (active); in the assay on NCI-H226 lung, 103%; with NCI-H322M lung, 85.9%; with HOP-62 NSCLC, -89% (active); with NCI-H460 lung, 104%; in the assay on HOP-92 NSCLC it was 54.4%. For the same molecule, the growth in the assay on NCI-H522 lung was -63.4% (active); in the assay on A549/ATCC NSCLC it was 28.7%; in the assay with 786-0 renal, 93.2%.
Turning to `O=C1C=CC(=O)N1c1cc(Cl)c(Cl)cc1Cl`, the growth with NCI-H23 lung is 100%; in the assay on NCI-H226 lung, 100%; in the assay with NCI-H322M lung it was 90.6%; in the assay on HOP-62 NSCLC it was 100%; in the assay with NCI-H460 lung, 107%; in the assay with HOP-92 NSCLC, 107%. Moreover, the growth in the assay on NCI-H522 lung is 84.4%; with A549/ATCC NSCLC, 103%; in the assay on 786-0 renal, 96%.

The record behind these values is PubChem BioAssay (NCI).
